Measurements as given in PubChem BioAssay (NCI).
About 83,000 compounds went through this panel and 20% of them were active in at least one assay; those are over-represented in the sample as a whole.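 Cell lines were cultured in 96-well plates, exposed to a single compound concentration, and assessed for percent growth 48 hours later.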 Values without a mark were called inactive. Activity calls are given as the source filed them. Rule for the calls: active = growth percent below 10; inactive = the rest.

system: NCI/ADR-RES ovarian; experiment: NCI-60 one-dose screen, 48 h (100 = growth as untreated, 0 = no growth, -100 = all killed); conditions: 10 µM unless noted

Compared with `C=C1c2c(C)nn(-c3ccc(C#CCOC4OC(CO)C(O)C(O)C4O)cc3)c2N(C)C23C[C@H]1C1(C)c4c(C)nn(-c5ccc(C#CCOC6OC(CO)C(O)C(O)C6O)cc5)c4N(C)C(C)(C[C@H]12)C3` (some centres undefined), `CC[C@@H]1OC(=O)[C@H](C)[C@@H](O[C@H]2C[C@@](C)(OC)[C@@H](O)[C@H](C)O2)[C@H](C)[C@@H](O[C@@H]2O[C@H](C)C[C@H](N(C)C)[C@H]2O)[C@](C)(O)C[C@@H](C)[C@@H]2N[C@@H](COCCOC)O[C@H]([C@H]2C)[C@]1(C)O` is higher in growth: 77.2% for the first, 101% for the second.

First: [O-]/[N+](=C\C=C\c1ccccc1)c1ccccc1
Second: O=C(c1ccccc1)c1ccco1
The growth of the first is higher: 103% for the first, 95.7% for the second.

First: CN1CCN(Cc2ccc(NC(=O)c3[nH]ncc3Nc3ccnc4ccnn34)cc2)CC1
Second: O=C(O)c1ccc(NC(=O)c2ccc(Nc3ccnc(C(F)(F)F)c3)cc2)cc1
The growth of the first is higher: 107% for the first, 102% for the second.

Going from `CCCOc1ccc2c(c1)CC[C@@H]1[C@@H]2CC[C@@]2(C)[C@H]1CC[C@]2(C)O` to `C=C(C)[C@@H]1C/C=C(/C=O)CC[C@@H]2O[C@@]2(C)CC/C=C(\C)CC1`, the growth rises from 79.7% to 115%.

Compared with `O=C1CC(C(F)(F)F)=NN1C(=O)c1nn(-c2ccc(Cl)cc2)cc1O`, `Cc1cc(C)n(C(=O)c2nn(-c3ccc(Cl)cc3)cc2O)n1` is lower in growth: 72.4% for the first, 22.6% for the second.

`CCCCc1nc(Cl)c(CO)n1Cc1ccc(-c2ccccc2-c2nn[nH]n2)cc1` and `CCN(CC)c1ccc(CN(CC(=O)c2ccc(Cl)c(Cl)c2)Cc2ccccc2)cc1` are the same in growth: 105% for the first, 105% for the second.

Going from `CN(C)c1ccc2[nH]c3c(C(N)=O)cc(=O)c(=O)c=3oc2c1` to `Cc1c(C(N)=O)sc2ncn(Cc3ccccc3)c(=O)c12`, the growth rises from 58.1% to 105%.

Going from `CCC1(c2ccccc2)Oc2ccccc2-n2c(C#N)c3ccccc3c2C1=O` (centres undefined) to `O=C(CSc1nc2c(n1Nc1ccccc1)-c1ccccc1SC2)Nc1nc(-c2ccc(Cl)cc2)cs1`, the growth falls from 95.6% to 66%.

Going from `O=C1Nc2ccc(F)cc2/C1=C/c1nc(-c2ccc(F)cc2)n2ccccc12` to `COc1ccc(-c2nn(-c3ccccc3)cc2/C=C2\SC(=S)N(CCc3ccc(O)cc3)C2=O)cc1`, the growth falls from 112% to 90.3%.

First: COc1cc(C(=O)/C=C/c2cccnc2Nc2ccccc2)cc(OC)c1OC
Second: COc1cc(/C=C/c2nnc(-c3cc(-c4ccccc4)n[nH]3)o2)cc(OC)c1OC
The growth of the first is lower: 13.4% for the first, 86.7% for the second.

Compared with `Fc1ccc([C@@H]2CCNC[C@H]2COc2ccc3c(c2)OCO3)cc1`, `CCOc1cccc(C2CC(=O)Nc3cc4c(cc32)OCO4)c1` (centres undefined) is lower in growth: 86.3% for the first, 82.3% for the second.

First: CCCc1nn(C)c2c(=O)[nH]c(-c3cc(S(=O)(=O)N4CCN(C)CC4)ccc3OCC)nc12
Second: Cn1c(=O)c2c(nc(Br)n2CCC(=O)Nc2ccc(F)cc2)n(C)c1=O
The growth of the first is lower: 90.2% for the first, 101% for the second.

Compared with `COc1ccc(-c2cc(Cc3cccs3)c(=O)n(Cn3cncn3)n2)cc1`, `COc1ccc(C2=NNC(c3cc(Cc4ccc(O)c(C5CC(c6ccc(OC)cc6)=NN5)c4)ccc3O)C2)cc1` (centres undefined) is lower in growth: 101% for the first, 33.7% for the second.

First: CC[N+](CC)(CCOCCOCC[N+](CC)(CC)Cc1ccc([N+](=O)[O-])cc1)Cc1ccc([N+](=O)[O-])cc1
Second: Nc1ccc2c(c1)/C(=N/O)c1cc([N+](=O)[O-])ccc1-2
The growth of the first is lower: 98.9% for the first, 109% for the second.

First: S=C1SCN(Cc2ccccc2)CN1Cc1ccco1
Second: N=C(N)/N=C(\CCc1nc2ccccc2[nH]1)c1nc2ccccc2[nH]1
The growth of the first is higher: 99.2% for the first, 93.4% for the second.

Going from `CCC(=O)Nc1ccccc1C#C/C=C\C#Cc1ccccc1C(F)(F)F` to `COc1cc(C2C=C(c3ccc(C)cc3)Nc3nc(SC)[nH]c(=O)c32)ccc1Oc1ccnc2cc(Cl)ccc12` (centres undefined), the growth rises from 27.2% to 72.6%.

With `Cc1cc(N2CCOCC2)nc(N2CCOCC2)n1` the growth was 96.3%.

In the case of `COc1ccc(C2=NN(C(=O)c3cc(OC)c(OC)c(OC)c3)C(c3ccc(C#N)cc3)C2)cc1OC` (centres undefined), the growth is reported as 2.92% (active).
For `CO[C@H]1CC(O[C@@H]2/C(C)=C/C[C@@H]3C[C@@H](C[C@]4(CC[C@H](C)[C@@H](C5CCCCC5)O4)O3)OC(=O)[C@@H]3C=C(C)/C(=N/O)[C@H]4OC/C(=C\C=C\[C@@H]2C)[C@]43O)O[C@@H](C)C1O` (some centres undefined), the growth was -76.3% (active).
With `C[n+]1c2ccccc2c(Nc2ccc(N3CCCCC3)cc2)c2[nH]c3ccccc3c21` the growth was -61.8% (active).
`C[C@@H]1CC[C@H]2[C@@H](C)C(O)O[C@@H]3O[C@]4(C)CC[C@@H]1[C@]32OO4` (some centres undefined) was tested, and the growth was 9.21% (active).

system: T-47D breast; experiment: as above; conditions: 10 µM unless noted

`C=C1c2c(C)nn(-c3ccc(C#CCOC4OC(CO)C(O)C(O)C4O)cc3)c2N(C)C23C[C@H]1C1(C)c4c(C)nn(-c5ccc(C#CCOC6OC(CO)C(O)C(O)C6O)cc5)c4N(C)C(C)(C[C@H]12)C3` (some centres undefined) was tested, and the growth was 7.11% (active).
`CO[C@H]1CC(O[C@@H]2/C(C)=C/C[C@@H]3C[C@@H](C[C@]4(CC[C@H](C)[C@@H](C5CCCCC5)O4)O3)OC(=O)[C@@H]3C=C(C)/C(=N/O)[C@H]4OC/C(=C\C=C\[C@@H]2C)[C@]43O)O[C@@H](C)C1O` (some centres undefined) was tested, and the growth was -78.1% (active).
In the case of `COc1cc(C(=O)/C=C/c2cccnc2Nc2ccccc2)cc(OC)c1OC`, the growth is reported as -39.8% (active).
For `C[n+]1c2ccccc2c(Nc2ccc(N3CCCCC3)cc2)c2[nH]c3ccccc3c21`, the growth was -55.7% (active).

First: [O-]/[N+](=C\C=C\c1ccccc1)c1ccccc1
Second: O=C(c1ccccc1)c1ccco1
The growth of the first is lower: 95.6% for the first, 97% for the second.

First: CN1CCN(Cc2ccc(NC(=O)c3[nH]ncc3Nc3ccnc4ccnn34)cc2)CC1
Second: O=C(O)c1ccc(NC(=O)c2ccc(Nc3ccnc(C(F)(F)F)c3)cc2)cc1
The growth of the first is lower: 63.2% for the first, 93.8% for the second.

Compared with `CCCOc1ccc2c(c1)CC[C@@H]1[C@@H]2CC[C@@]2(C)[C@H]1CC[C@]2(C)O`, `C=C(C)[C@@H]1C/C=C(/C=O)CC[C@@H]2O[C@@]2(C)CC/C=C(\C)CC1` is higher in growth: 83.4% for the first, 101% for the second.

First: COc1ccc(C2=NN(C(=O)c3cc(OC)c(OC)c(OC)c3)C(c3ccc(C#N)cc3)C2)cc1OC (centres undefined)
Second: COc1cc(/C=C/c2nnc(-c3cc(-c4ccccc4)n[nH]3)o2)cc(OC)c1OC
The growth of the first is lower: 37.1% for the first, 73.2% for the second.

First: O=C1CC(C(F)(F)F)=NN1C(=O)c1nn(-c2ccc(Cl)cc2)cc1O
Second: Cc1cc(C)n(C(=O)c2nn(-c3ccc(Cl)cc3)cc2O)n1
The growth of the first is higher: 84.8% for the first, 46.3% for the second.

Compared with `CCCCc1nc(Cl)c(CO)n1Cc1ccc(-c2ccccc2-c2nn[nH]n2)cc1`, `CCN(CC)c1ccc(CN(CC(=O)c2ccc(Cl)c(Cl)c2)Cc2ccccc2)cc1` is lower in growth: 110% for the first, 85.5% for the second.

First: CN(C)c1ccc2[nH]c3c(C(N)=O)cc(=O)c(=O)c=3oc2c1
Second: Cc1c(C(N)=O)sc2ncn(Cc3ccccc3)c(=O)c12
The growth of the first is lower: 18.1% for the first, 98.1% for the second.

Compared with `CCC1(c2ccccc2)Oc2ccccc2-n2c(C#N)c3ccccc3c2C1=O` (centres undefined), `O=C(CSc1nc2c(n1Nc1ccccc1)-c1ccccc1SC2)Nc1nc(-c2ccc(Cl)cc2)cs1` is lower in growth: 91.7% for the first, 66.8% for the second.

Compared with `O=C1Nc2ccc(F)cc2/C1=C/c1nc(-c2ccc(F)cc2)n2ccccc12`, `COc1ccc(-c2nn(-c3ccccc3)cc2/C=C2\SC(=S)N(CCc3ccc(O)cc3)C2=O)cc1` is lower in growth: 96.6% for the first, 56.3% for the second.

Going from `Fc1ccc([C@@H]2CCNC[C@H]2COc2ccc3c(c2)OCO3)cc1` to `CCOc1cccc(C2CC(=O)Nc3cc4c(cc32)OCO4)c1` (centres undefined), the growth rises from 63.7% to 66.9%.

First: CCCc1nn(C)c2c(=O)[nH]c(-c3cc(S(=O)(=O)N4CCN(C)CC4)ccc3OCC)nc12
Second: Cn1c(=O)c2c(nc(Br)n2CCC(=O)Nc2ccc(F)cc2)n(C)c1=O
The growth of the first is higher: 98.4% for the first, 97.3% for the second.

First: COc1ccc(-c2cc(Cc3cccs3)c(=O)n(Cn3cncn3)n2)cc1
Second: COc1ccc(C2=NNC(c3cc(Cc4ccc(O)c(C5CC(c6ccc(OC)cc6)=NN5)c4)ccc3O)C2)cc1 (centres undefined)
The growth of the first is higher: 93.9% for the first, 50.3% for the second.

Going from `CC[N+](CC)(CCOCCOCC[N+](CC)(CC)Cc1ccc([N+](=O)[O-])cc1)Cc1ccc([N+](=O)[O-])cc1` to `Nc1ccc2c(c1)/C(=N/O)c1cc([N+](=O)[O-])ccc1-2`, the growth falls from 95.3% to 93%.

Going from `S=C1SCN(Cc2ccccc2)CN1Cc1ccco1` to `N=C(N)/N=C(\CCc1nc2ccccc2[nH]1)c1nc2ccccc2[nH]1`, the growth rises from 59.3% to 99.7%.

Compared with `CC[C@@H]1OC(=O)[C@H](C)[C@@H](O[C@H]2C[C@@](C)(OC)[C@@H](O)[C@H](C)O2)[C@H](C)[C@@H](O[C@@H]2O[C@H](C)C[C@H](N(C)C)[C@H]2O)[C@](C)(O)C[C@@H](C)[C@@H]2N[C@@H](COCCOC)O[C@H]([C@H]2C)[C@]1(C)O`, `C[C@@H]1CC[C@H]2[C@@H](C)C(O)O[C@@H]3O[C@]4(C)CC[C@@H]1[C@]32OO4` (some centres undefined) is lower in growth: 105% for the first, 36.3% for the second.

First: CCC(=O)Nc1ccccc1C#C/C=C\C#Cc1ccccc1C(F)(F)F
Second: COc1cc(C2C=C(c3ccc(C)cc3)Nc3nc(SC)[nH]c(=O)c32)ccc1Oc1ccnc2cc(Cl)ccc12 (centres undefined)
The growth of the first is lower: 65.4% for the first, 82.3% for the second.

With `Cc1cc(N2CCOCC2)nc(N2CCOCC2)n1` the growth was 98%.
